Test results taken from ChEMBL document CHEMBL3988442, “University of Dundee, Small-Polar-MMV Screening Library” (2021).
Among all 48,000 compounds or so, about 13,000 (27%) showed an effect of 50% or more. This is one part of the list.

test system: Wolbachia pipientis; test: Anti-Wolbachia Cell-Based Screen; type: functional; set-up: scale not given: in the data most compounds retested in dose-response had high values; conditions: 5 µM

Going from `Cc1cc(CNC(=O)COc2ccccc2F)c(C)o1` to `COc1ccc(CNC(=O)NCc2cc(C)oc2C)cc1`, the “Percent Effect” value falls from 7.15% to 2.864%.

Compared with `Cc1nnn2c1COCC(CNC(=O)c1cnoc1C)C2` (stereo unspecified), `Cc1cc(CNC(=O)c2cnoc2C)c(C)o1` is higher in “Percent Effect” value: -0.1551% for the first, 146.4% for the second.

First: COc1cc(NC(=O)NCc2cc(C)oc2C)cc(OC)c1
Second: Cc1cc(C(=O)NCc2cc(C)oc2C)no1
The “Percent Effect” value of the first is lower: -2.456% for the first, 107.3% for the second.

Going from `Cc1cc(CNC(=O)c2ccno2)c(C)o1` to `Cc1cc(C(=O)NCc2cccnc2OC(C)C)no1`, the “Percent Effect” value falls from 94.7% to -0.04653%.

Going from `Cc1cc(C(=O)NCc2ccccn2)no1` to `Cc1noc(C)c1C(=O)NCCc1cccs1`, the “Percent Effect” value falls from 0.7911% to -0.0309%.

Going from `Cc1cccnc1CNC[C@H]1Cn2cc(-c3ccccc3)nc2CO1` to `c1cnc(NCC2Cn3nnc(-c4ccoc4)c3CO2)nc1` (stereo unspecified), the “Percent Effect” value rises from 6.747% to 9.551%.

Going from `NC(=O)c1cccc(CNC(=O)NCCOc2ccc(F)c(F)c2)c1` to `CNC(=O)C(NC(=O)c1c(C)noc1C)c1ccc(F)c(F)c1` (stereo unspecified), the “Percent Effect” value rises from 0.2822% to 1.933%.

Going from `CSCc1noc(C2CCC(=O)N(CCCN3CCCC3=O)C2)n1` (stereo unspecified) to `Cc1noc(C(C)N2CCN(Cc3noc(C4CC4)n3)CC2)n1` (stereo unspecified), the “Percent Effect” value rises from -15.49% to 1.427%.

Going from `OCCOc1ccc(NCc2cc(F)cc3cccnc23)cn1` to `COCCn1ccc2ccc(NC(=O)NCc3noc(C)n3)cc21`, the “Percent Effect” value falls from -4.55% to -17.56%.

Compared with `Cc1noc(CCCC(=O)N2CSCC2C(=O)NCC2CC2)n1` (stereo unspecified), `CC(=O)c1cccc(OCC(=O)N(CC(C)C)C2CCN(C)CC2)c1` is lower in “Percent Effect” value: 8.382% for the first, -3.463% for the second.

First: CC(NC(=O)NC1CCN(CC2CCCC2)CC1)c1nccs1 (stereo unspecified)
Second: CC(C)(C)C(=O)NC(c1nccs1)C1CCN(CC2CCCCC2)CC1.Cl (stereo unspecified)
The “Percent Effect” value of the first is lower: -2.566% for the first, 130.3% for the second.

Compared with `CC(NCCN1CCN(C(=O)C2CCCC2)CC1)c1nccs1` (stereo unspecified), `CC(C)c1nc(C(=O)N2CCCC(N)CC2)cs1` (stereo unspecified) is lower in “Percent Effect” value: 4.028% for the first, -4.509% for the second.

Compared with `Clc1ccc(N2CCC(C3CCN(Cc4cccnc4)CC3)C2)nc1` (stereo unspecified), `CC(c1nc(C2CC2)no1)N1CCN(Cc2ccccc2)CC1` (stereo unspecified) is higher in “Percent Effect” value: 4.175% for the first, 7.857% for the second.

Going from `Cc1noc(C)c1CN1CCN(C(C)c2nc(C3CC3)no2)CC1` (stereo unspecified) to `Cc1nc(CN2CCN(C(C)c3nc(C4CC4)no3)CC2)no1` (stereo unspecified), the “Percent Effect” value falls from 133.7% to 103.1%.

Going from `Cc1noc(C)c1CN1CCN(Cc2nc(C3CC3)no2)CC1` to `CC(C)c1nc(CN2CCN(C(C)c3nc(C4CC4)no3)CC2)no1` (stereo unspecified), the “Percent Effect” value rises from -14.96% to 0.3475%.

Compared with `CC(c1nc(C2CC2)no1)N1CCN(Cc2ccccc2F)CC1` (stereo unspecified), `Cc1ccccc1CN1CCN(C(C)c2nc(C3CC3)no2)CC1` (stereo unspecified) is higher in “Percent Effect” value: 3.653% for the first, 114.1% for the second.

Going from `CCc1noc(C(C)N2CCN(Cc3noc(C)n3)CC2)n1` (stereo unspecified) to `CC(C)c1noc(C(C)N2CCN(Cc3noc(C4CC4)n3)CC2)n1` (stereo unspecified), the “Percent Effect” value rises from -22.55% to 18.72%.

Going from `CC(C)c1noc(C(C)N2CCN(Cc3noc(C(C)(C)C)n3)CC2)n1` (stereo unspecified) to `Cc1nnc(C(C)N2CCN(Cc3noc(C(C)(C)C)n3)CC2)o1` (stereo unspecified), the “Percent Effect” value falls from 117.7% to 6.078%.

First: CC(C)c1noc(C(C)N2CCN(Cc3ccco3)CC2)n1 (stereo unspecified)
Second: CC(c1nc(C2CC2)no1)N1CCN(Cc2noc(C3CC3)n2)CC1 (stereo unspecified)
The “Percent Effect” value of the first is lower: -4.875% for the first, 103.7% for the second.

Going from `COc1ncccc1NC(=O)N1CCC(c2ccc(O)cc2)CC1` to `CC(NC(=O)N1CCN(c2ccccc2)CC1)c1nncn1C` (stereo unspecified), the “Percent Effect” value rises from -2.726% to 1.482%.

Going from `CN(CC(F)F)C(=O)c1cn(-c2ccc(Br)cc2)cn1` to `COC(=O)C1CN(Cc2ccn(-c3ccc(F)cc3)n2)C[C@@H](C)O1` (stereo partly specified), the “Percent Effect” value falls from 1.903% to -6.737%.

Compared with `CN(Cc1nc(C2CC2)no1)C(=O)C1COc2ccccc2C1` (stereo unspecified), `CN(Cc1csc2ccccc12)C(=O)NC1CCS(=O)(=O)C1` (stereo unspecified) is lower in “Percent Effect” value: 29.53% for the first, -6.965% for the second.

Compared with `Cc1ccnc(C(NC(=O)c2ncoc2C)C2CC2)n1` (stereo unspecified), `Cc1noc(C)c1C(=O)Nc1ccc2ncn(CC(C)C)c(=O)c2c1` is higher in “Percent Effect” value: -4.451% for the first, 120.5% for the second.

Going from `Cn1cccc1C(=O)N1CCC2(CC1)c1nc[nH]c1CCN2S(C)(=O)=O` to `CC(C)(C)N1CCCN(C(=O)c2csc(S(N)(=O)=O)c2)CC1`, the “Percent Effect” value rises from -21.07% to 4.518%.

First: Cc1c2ncn(CC(=O)N(C)C)c(=O)c2nn1C
Second: COCCn1cnc2ccc(NC(=O)c3c(C)noc3C)cc2c1=O
The “Percent Effect” value of the first is lower: -2.054% for the first, 114.6% for the second.

Going from `CC(C(=O)O)N1CCc2onc(-c3ccc(F)c(F)c3)c2C1` (stereo unspecified) to `Cc1noc(C)c1C(=O)NCC(O)c1ccc(F)cc1F` (stereo unspecified), the “Percent Effect” value rises from -3.454% to 3.33%.

Compared with `O=C(CCNC(=O)c1sccc1-c1ccccc1)NC1CCS(=O)(=O)C1` (stereo unspecified), `O=C(NC1CCS(=O)(=O)C1)c1ccccc1SCc1cscn1` (stereo unspecified) is lower in “Percent Effect” value: 26.53% for the first, -4.386% for the second.

First: Cn1cc(CCNC(=O)NC2CCS(=O)(=O)C2)cn1 (stereo unspecified)
Second: CCc1c(C(=O)NC2CCS(=O)(=O)C2)cnn1-c1ccc(F)cc1 (stereo unspecified)
The “Percent Effect” value of the first is lower: -13.02% for the first, 9.191% for the second.

Going from `O=C(NC1CCS(=O)(=O)C1)c1ccc(-c2ccc(F)cc2)s1` (stereo unspecified) to `CC(C)n1cc(C(=O)NC2CCS(=O)(=O)C2)c2ccccc2c1=O` (stereo unspecified), the “Percent Effect” value rises from 1.727% to 104.9%.

Going from `O=C(NC1CCC(N2C(=O)CCC2=O)CC1)c1c[nH]c2ccccc12` (stereo unspecified) to `O=C(NC1CCS(=O)(=O)C1)c1cn(C2CC2)c(=O)c2ccccc12` (stereo unspecified), the “Percent Effect” value rises from -1.536% to 92.4%.

Going from `CC(C)[C@H](NC(=O)NC1CCS(=O)(=O)C1)C(=O)NCc1ccccc1Cl` (stereo partly specified) to `CC(C)Cn1cc(C(=O)NC2CCS(=O)(=O)C2)c2ccccc2c1=O` (stereo unspecified), the “Percent Effect” value rises from -0.7444% to 107.3%.

Compared with `COCCN1CCC(NC(=O)Cn2cc(C)c3ccccc32)CC1`, `COCCn1cc(C(=O)NC2CCS(=O)(=O)C2)c2ccccc2c1=O` (stereo unspecified) is higher in “Percent Effect” value: -24.59% for the first, 102% for the second.

First: Cn1cnc2cc(C(=O)N3CCN(CCO)[C@@H]4CS(=O)(=O)C[C@@H]43)ccc21
Second: CC(C)CCn1cc(C(=O)NC2CCS(=O)(=O)C2)c2ccccc2c1=O (stereo unspecified)
The “Percent Effect” value of the first is lower: -4.245% for the first, 143.5% for the second.

Going from `O=C(O)c1cc(-c2ccoc2)cc(S(=O)(=O)NC2CC2)c1` to `O=C(NC1CCS(=O)(=O)C1)c1sccc1OC(F)F` (stereo unspecified), the “Percent Effect” value rises from 13.87% to 15.29%.

Compared with `Cc1nnc(CN2C[C@H](NC(=O)CC3CCCC3)[C@@H](C3CC3)C2)s1`, `CCc1cc(NC(=O)c2cccc(OCC(F)(F)F)n2)[nH]n1` is lower in “Percent Effect” value: -5.316% for the first, -13.74% for the second.

In the case of `Cc1nonc1-c1nc(C(C)C)nn1-c1ccc2c(c1)OCO2`, the “Percent Effect” value is reported as -15.14%.
